Measurements published in the supplement of paper PMC9135407.
Where “and” joins values, the source holds several entries; their conditions need not be identical. Equal values may be shown once. Where a name gives a salt, the structure may show the parent alone. Out of some 5,800 compounds screened, about 620 (11%) showed activity. This is one part of a sample in which actives are shown more often than they occur.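 How the source made its calls: active = score above a cut-off or among the top three wells of a plate; in these data no inactive exceeds 0.85.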

Test system: primary human hepatic stellate cells (donor 1)
Experiment: scaled lipid accumulation score (0 = DMSO-like, 1 = nortriptyline-like); higher = stronger HSC inactivation (lipid re-accumulation), active = hit call of the paper
Conditions: 48 h
Description: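 Primary lipid accumulation screen in primary human hepatic stellate cell myofibroblasts (donor 1, passage 8) in 384-well plates. 100 nL of library compound was pin-transferred into 30 µL medium in duplicate, and cells were treated for 48 h. The 'Scaled' score combines distance from plate baseline, toxicity and reproducibility penalties, and is normalised to nortriptyline (positive) and DMSO (negative) controls on each plate. A hit is defined as scaled >0.85 or among the top 3 wells per plate.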

[1] = library stock concentration: 10 mM
[2] = library stock concentration: 8.6 mM
[3] = library stock concentration: 1 mM
[4] = library stock concentration: 80 uM
[5] = library stock concentration: 400 uM
[6] = library stock concentration: 2 mM
[7] = library stock concentration: 3.33 mM

In the case of `Cc1c2ccncc2c(C)c2c1[nH]c1ccccc12` [Ellipticine], the “scaled lipid accumulation score” value is reported as 0.623 (inactive) and the “scaled lipid accumulation score” value [1] is reported as ≤ -0.07 (inactive).

With `CCC(N)C(O)c1ccc(O)c(O)c1` (configuration not stated) [Ethylnorepinephrine hydrochloride] the “scaled lipid accumulation score” value [2] was ≤ 0 (inactive) and the “scaled lipid accumulation score” value [1] was ≤ -0.027 (inactive).

For `NCC(O)c1cc(O)c(O)cc1F` (configuration not stated) [6-Fluoronorepinephrine hydrochloride], the “scaled lipid accumulation score” value [1] was ≤ 0 (inactive).

With `CCCCC/C=C\C/C=C\C/C=C\C/C=C\CCCC(=O)Nc1ccc(O)cc1C` the “scaled lipid accumulation score” value [3] was 0.064 (inactive).

For `CCCCCCCC/C=C\CCCCCCCC(=O)N[C@H](C)CO`, the “scaled lipid accumulation score” value [3] was 0.021 (inactive).

For `COc1cc(C(O)CN)ccc1O` (configuration not stated), the “scaled lipid accumulation score” value [1] was ≤ -0.055 (inactive).

`C=C(C)[C@@H]1CCC(C)=C[C@H]1c1c(O)cc(O)cc1CCCCC` was tested, and the “scaled lipid accumulation score” value [3] was ≤ 0 (inactive).

With `CCCCC/C=C\C/C=C\C/C=C\C/C=C\CCCC(=O)N[C@@H](C)C(=O)O` [N-Arachidonoyl-L-Alanine] the “scaled lipid accumulation score” value [3] was 0.035 (inactive).

For `CCn1cnc2c(Nc3cccc(Cl)c3)nc(N[C@@H]3CCCC[C@@H]3N)nc21`, the “scaled lipid accumulation score” value [4] was ≤ -0.016 (inactive), the “scaled lipid accumulation score” value [5] was ≤ -0.016 (inactive) and the “scaled lipid accumulation score” value [6] was 0.503 (inactive). The “scaled lipid accumulation score” value [1] was 0.364 (inactive) and 0.356 (inactive).

`CN1CCC[C@@H]1Cc1c[nH]c2ccc(Nc3ncccc3[N+](=O)[O-])cc12` was tested, and the “scaled lipid accumulation score” value [1] was ≤ 0 (inactive).

`CC[C@]1(O)CC[C@H]2[C@@H]3CCC4=CCCC[C@@H]4[C@H]3CC[C@@]21C` [Ethylestrenol] was tested, and the “scaled lipid accumulation score” value [1] was ≤ 0 (inactive).

For `CCN1C[C@]2(C)CC[C@H](O)[C@]34C1[C@@H](C[C@H]23)[C@@]1(O)C[C@H](OC)[C@H]2C[C@@H]4[C@@H]1[C@H]2O` [Karakoline], the “scaled lipid accumulation score” value was ≤ 0 (inactive).

With `C=C(C)[C@H]1CN[C@H](C(=O)O)[C@H]1CC(=O)O` [(-)-(.alpha.)-Kainic Acid (hydrate)] the “scaled lipid accumulation score” value [3] was ≤ 0 (inactive).

With `C=C(C)[C@H]1CN[C@H](C(=O)O)[C@H]1CC(=O)O` [Kainic acid] the “scaled lipid accumulation score” value [1] was ≤ -0.055 (inactive) and 0.031 (inactive) and ≤ -0.009 (inactive).

In the case of `COc1cc2c(cc1OC)C1CC(=O)C(CC(C)C)CN1CC2` (configuration not stated) [Tetrabenazine], the “scaled lipid accumulation score” value [1] is reported as ≤ 0 (inactive) and ≤ -0.001 (inactive).

`COc1cc2c(cc1OC)C(C)NCC2` (configuration not stated) was tested, and the “scaled lipid accumulation score” value was 0.537 (inactive).

`CC[C@H]1CN2CCc3cc(OC)c(OC)cc3[C@@H]2C[C@@H]1C[C@H]1NCCc2cc(OC)c(OC)cc21` [Emetine] was tested, and the “scaled lipid accumulation score” value [1] was 0.627 (inactive).

For `CC[C@H]1CN2CCc3cc(OC)c(OC)cc3[C@@H]2C[C@@H]1C[C@H]1NCCc2cc(OC)c(OC)cc21` [Emetine dihydrochloride hydrate], the “scaled lipid accumulation score” value [1] was 0.835 (inactive).

For `CC[C@H]1CN2CCc3cc(OC)c(OC)cc3[C@@H]2C[C@@H]1C[C@H]1NCCc2cc(OC)c(OC)cc21.Cl.Cl` [Emetine dihydrochloride], the “scaled lipid accumulation score” value was 0.98 (active).

With `CC[C@H]1CN2CCc3cc(OC)c(OC)cc3C2C[C@@H]1CC1NCCc2cc(OC)c(OC)cc21.Cl.Cl` (some centres not stated) [Emetine] the “scaled lipid accumulation score” value (library stock concentration: 3.6 mM) was 1.37 (active).

In the case of `CC(=O)[C@H]1CC[C@H]2[C@@H]3CC[C@H]4C[C@](C)(O)CC[C@]4(C)[C@H]3CC[C@]12C` [Ganaxolone], the “scaled lipid accumulation score” value [1] is reported as 0.134 (inactive) and ≤ -0.001 (inactive).

`CCCCCCC(=O)O[C@H]1CC[C@H]2[C@@H]3C[C@@H](O)C4=CC(=O)CC[C@]4(C)[C@H]3CC[C@]12C` [6.beta.-Testosterone Enanthate] was tested, and the “scaled lipid accumulation score” value [3] was 0.05 (inactive).

`c1ccc(/N=N/c2ccccc2)cc1` [Azobenzene] was tested, and the “scaled lipid accumulation score” value [1] was ≤ 0 (inactive).

`CC1=C2[C@H]3OC(=O)[C@@H](C)[C@@H]3CC[C@@]2(C)C=CC1=O` [alpha-Santonin] was tested, and the “scaled lipid accumulation score” value was ≤ 0 (inactive).

`C[C@H]1CC[C@]2(NC1)O[C@H]1C[C@H]3[C@@H]4CC[C@H]5C[C@@H](O)CC[C@]5(C)[C@H]4CC[C@]3(C)[C@H]1[C@@H]2C` [Tomatidine] was tested, and the “scaled lipid accumulation score” value was 0.117 (inactive).

In the case of `C[C@H]1O[C@@H](O[C@H]2CC[C@]3(C=O)[C@H]4CC[C@]5(C)[C@@H](C6=CC(=O)OC6)CC[C@]5(O)[C@@H]4CC[C@]3(O)C2)C[C@H](O)[C@@H]1O` [Helveticoside], the “scaled lipid accumulation score” value is reported as 0.504 (inactive).

For `C[C@]12CC[C@H]3[C@@H](CC[C@]4(O)C[C@@H](O)CC[C@]34C=O)[C@@]1(O)CC[C@@H]2C1=CC(=O)OC1` [Strophanthidin], the “scaled lipid accumulation score” value was 0.887 (active).

`C[C@]12CCC3C(CC[C@]4(O)C[C@@H](O)CC[C@]34C=O)[C@@]1(O)CCC2C1=CC(=O)OC1` (some centres not stated) [Strophanthidin] was tested, and the “scaled lipid accumulation score” value [1] was 1.12 (active).

`CCN1C[C@]2(COC(=O)c3ccccc3N3C(=O)C[C@H](C)C3=O)CC[C@H](OC)[C@@]34[C@@H]5C[C@H]6[C@H](OC)[C@@H]5[C@](O)(C[C@@H]6OC)[C@](O)([C@@H](OC)[C@H]23)[C@@H]14` [Methyllycaconitine citrate] was tested, and the “scaled lipid accumulation score” value [1] was ≤ -0.006 (inactive).

`CCC1(c2ccc(N)cc2)CCC(=O)NC1=O` (racemic) [Dl-aminoglutethimide] was tested, and the “scaled lipid accumulation score” value [2] was 0.005 (inactive).

In the case of `NC(CP(=O)(O)O)C(=O)O` (configuration not stated), the “scaled lipid accumulation score” value [1] is reported as 0.082 (inactive).

`CCCCCCCCCCCCCCCCOCC(COP(=O)([O-])OCC[N+](C)(C)C)OC(C)=O` (stereo not drawn) [Enantio-PAF C16] was tested, and the “scaled lipid accumulation score” value [3] was 0.064 (inactive).

In the case of `O=C(Oc1ccc([N+](=O)[O-])cc1)N1CCC(C(O)(c2ccc3c(c2)OCO3)c2ccc3c(c2)OCO3)CC1`, the “scaled lipid accumulation score” value [7] is reported as ≤ 0 (inactive) and the “scaled lipid accumulation score” value [1] is reported as ≤ -0.001 (inactive).

In the case of `O=[N+]([O-])/C=C/c1ccc2c(c1)OCO2`, the “scaled lipid accumulation score” value [1] is reported as 0.967 (active).

`C=CCc1ccc2c(c1)OCO2` [Safrole] was tested, and the “scaled lipid accumulation score” value [1] was 0.109 (inactive).

In the case of `O=[N+]([O-])/C=C/c1ccc2c(c1)OCO2` [Syk Inhibitor III], the “scaled lipid accumulation score” value [7] is reported as 0.609 (inactive).

In the case of `O=[N+]([O-])C=Cc1ccc2c(c1)OCO2`, the “scaled lipid accumulation score” value [7] is reported as 1.44 (active) and the “scaled lipid accumulation score” value [1] is reported as 0.901 (active).

For `c1cc2c(cc1[C@H]1OC[C@H]3[C@@H]1CO[C@@H]3c1ccc3c(c1)OCO3)OCO2` [Sesamin], the “scaled lipid accumulation score” value [7] was ≤ 0 (inactive) and the “scaled lipid accumulation score” value [1] was ≤ 0 (inactive).

For `C=C1C/C(=C/C)C(=O)O[C@@H]2CCN3CC=C(COC(=O)[C@]1(C)O)[C@H]23` [Seneciphylline], the “scaled lipid accumulation score” value was ≤ 0 (inactive).

With `CCCCC/C=C\C/C=C\C/C=C\C/C=C\CCCC(=O)NOCCO` [oxy-Arachidonoyl Ethanolamide] the “scaled lipid accumulation score” value [3] was 0.014 (inactive).

`C[C@H](N)C(=O)N[C@@H](C)C(=O)N[C@@H](Cc1ccccc1)C(=O)CCl` was tested, and the “scaled lipid accumulation score” value (library stock concentration: 14.7 mM) was 0.708 (inactive).

In the case of `CCCCCCCCCCCCCC(=O)O[C@@H]1[C@@H](C)[C@@]2(O)[C@@H](C=C(CO)C[C@]3(O)C(=O)C(C)=C[C@@H]23)[C@@H]2C(C)(C)[C@]12OC(C)=O` [Phorbol 12-myristate 13-acetate] [listing 1 of 2 here], the “scaled lipid accumulation score” value [1] is reported as ≤ 0 (inactive).

For `CC(=O)O[C@@]12C[C@@H](C)[C@@]3(O)[C@@H](C=C(CO)C[C@]4(O)C(=O)C(C)=C[C@@H]34)[C@@H]1C2(C)C` [Prostratin], the “scaled lipid accumulation score” value [3] was 0.583 (active).

`CCCCCCCCCCCCCC(=O)O[C@@H]1[C@@H](C)[C@@]2(O)[C@@H](C=C(CO)C[C@]3(O)C(=O)C(C)=C[C@@H]23)[C@@H]2C(C)(C)[C@]12OC(C)=O` [Phorbol 12-myristate 13-acetate] [listing 2 of 2 here] was tested, and the “scaled lipid accumulation score” value (library stock concentration: 8.1 mM) was 0.934 (active).

In the case of `CC(=O)O[C@@H]1CC[C@@]2(C)[C@@H](CC[C@@H]3[C@@H]2CC[C@]2(C)C(=O)CC[C@@H]32)C1` [Androsterone acetate], the “scaled lipid accumulation score” value [1] is reported as ≤ -0.027 (inactive).

With `C=CCN1CC[C@]23c4c5ccc(O)c4O[C@H]2/C(=N/N=C2\CC[C@@]4(O)[C@H]6Cc7ccc(O)c8c7[C@@]4(CCN6CC=C)[C@H]2O8)CC[C@@]3(O)[C@H]1C5` [Naloxonazine 2HCl] the “scaled lipid accumulation score” value (library stock concentration: 3.1 mM) was 0.144 (inactive).

`N[C@@H]1C[C@H]1c1ccccc1.N[C@H]1C[C@@H]1c1ccccc1` [Tranylcypromine sulfate] was tested, and the “scaled lipid accumulation score” value [2] was ≤ 0 (inactive) and the “scaled lipid accumulation score” value [1] was ≤ 0 (inactive).

`N[C@@H]1C[C@H]1c1ccccc1.N[C@H]1C[C@@H]1c1ccccc1` [Tranylcypromine] was tested, and the “scaled lipid accumulation score” value [4] was ≤ 0 (inactive), the “scaled lipid accumulation score” value [5] was ≤ 0 (inactive) and the “scaled lipid accumulation score” value [6] was ≤ 0 (inactive). The “scaled lipid accumulation score” value [1] was ≤ 0 (inactive) and the “scaled lipid accumulation score” value (library stock concentration: 15 mM) was ≤ -0.003 (inactive).

For `C=C(C)[C@@H]1CCC(C)=C[C@H]1C1=C(O)C(=O)C(CCCCC)=CC1=O`, the “scaled lipid accumulation score” value [3] was 0.055 (inactive).

`CC1=C2C(=CO[C@H](C)[C@H]2C)C(O)=C(C(=O)O)C1=O` [Citrinin] was tested, and the “scaled lipid accumulation score” value [1] was ≤ 0 (inactive).

In the case of `Cn1c2cccc(=O)c-2nc2ccccc21` [Pyocyanin], the “scaled lipid accumulation score” value [3] is reported as ≤ 0 (inactive).

For `CC(=O)OC1CN2CCC1CC2` (configuration not stated), the “scaled lipid accumulation score” value [1] was 0.001 (inactive).

With `CCCCC/C=C\C/C=C\C/C=C\C/C=C\CCCC(=O)NC1CC1` [Arachidonoyl Cyclopropylamide] the “scaled lipid accumulation score” value [3] was ≤ 0 (inactive).

`CN(C(=O)Cc1ccccc1)C(CN1CCCC1)c1ccccc1` (configuration not stated) [N-MPPP Hydrochloride] was tested, and the “scaled lipid accumulation score” value [1] was 0.172 (inactive).

In the case of `CN(C(=O)Cc1ccc(Cl)c(Cl)c1)C(CN1CCCC1)c1cccc(OCC(=O)O)c1` (configuration not stated) [ICI 204,448 hydrochloride], the “scaled lipid accumulation score” value [1] is reported as 0.053 (inactive).

With `CN(C(=O)Cc1ccc(Cl)c(Cl)c1)[C@H](CN1CCCC1)c1ccccc1.Cl` [ICI-199,441 hydrochloride] the “scaled lipid accumulation score” value [1] was 1.58 (active).

With `CCCCCc1cc(O)c2c(c1)OC(C)(C)C1CCC(C(=O)O)=CC21` (configuration not stated) [Tetrahydrocannabinol-7-oic acid] the “scaled lipid accumulation score” value [3] was ≤ -0.021 (inactive).

With `COc1cc(CNC(=O)CCCCCCC(C)C)c(I)cc1O` the “scaled lipid accumulation score” value [3] was ≤ 0 (inactive).

`COc1cc2c3cc1Oc1cc(ccc1O)C[C@@H]1c4c(cc(OC)c(O)c4Oc4cccc(c4)C[C@@H]3N(C)CC2)CC[N+]1(C)C` [Tubocurarine chloride pentahydrate (+)] was tested, and the “scaled lipid accumulation score” value was 0.039 (inactive).
